Data as given in PMC7862700, “An all-to-all approach to the identification of sequence-specific readers for epigenetic DNA modifications on cytosine”.

What was measured:
Experiment in all cases: DAPPL (digital affinity profiling via proximity ligation, sequencing); 10 mM Tris-HCl pH 7.5, 50 mM NaCl, 1 mM DTT, 4% glycerol, room temperature, 30 min; GST-TFs on glutathione beads, 16-mer random dsDNA library, 0.1% formaldehyde crosslink after washing; high values mean tight binding
Conditions in all cases: protein: recombinant; tags: N-terminal GST; dsDNA, one strand shown
FLI1 = target: T1, FLI1 (Homo sapiens, UniProt Q01543 1-452)
T1 sequence: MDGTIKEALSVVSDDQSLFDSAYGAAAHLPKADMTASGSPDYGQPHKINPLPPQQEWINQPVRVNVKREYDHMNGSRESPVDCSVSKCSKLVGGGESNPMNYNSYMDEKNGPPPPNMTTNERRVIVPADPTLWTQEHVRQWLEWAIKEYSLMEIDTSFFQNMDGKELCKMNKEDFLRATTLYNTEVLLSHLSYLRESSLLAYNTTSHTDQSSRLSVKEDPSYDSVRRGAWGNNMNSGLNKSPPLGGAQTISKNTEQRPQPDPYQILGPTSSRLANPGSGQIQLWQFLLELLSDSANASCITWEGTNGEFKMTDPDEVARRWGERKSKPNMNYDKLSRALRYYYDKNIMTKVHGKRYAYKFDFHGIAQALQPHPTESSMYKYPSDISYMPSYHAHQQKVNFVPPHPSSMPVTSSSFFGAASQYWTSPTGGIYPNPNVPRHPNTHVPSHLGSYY
Summary of the method: (§1)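 Pools were built from human transcription factors expressed in yeast as GST fusions, captured on glutathione beads and DNA-barcoded, along with a tag-only sample. Incubation with 200 nmole of a 16-mer random double-stranded DNA library lasted 30 min at room temperature in Tris/NaCl/DTT/glycerol buffer, and was followed by washing, 0.1% formaldehyde crosslinking, proximity ligation, PCR amplification and Illumina NextSeq500 sequencing. Binding signal is the quotient of each hexamer's read frequency for a factor and its frequency for the tag-only sample.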

ELK1 = target: T2, ELK1 (Homo sapiens, UniProt P19419 1-428)
T2 sequence: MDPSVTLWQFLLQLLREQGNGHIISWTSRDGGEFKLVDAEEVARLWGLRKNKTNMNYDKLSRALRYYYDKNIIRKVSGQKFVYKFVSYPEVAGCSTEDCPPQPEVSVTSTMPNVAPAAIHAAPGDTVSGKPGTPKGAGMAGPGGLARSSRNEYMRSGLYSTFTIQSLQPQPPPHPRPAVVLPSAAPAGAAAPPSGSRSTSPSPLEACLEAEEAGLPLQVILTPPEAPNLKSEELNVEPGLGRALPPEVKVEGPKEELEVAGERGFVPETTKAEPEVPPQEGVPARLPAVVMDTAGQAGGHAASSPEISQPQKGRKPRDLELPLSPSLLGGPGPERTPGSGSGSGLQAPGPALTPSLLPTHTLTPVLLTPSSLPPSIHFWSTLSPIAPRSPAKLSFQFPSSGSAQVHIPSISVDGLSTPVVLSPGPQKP
Summary of the method: as §1

GABPA = target: T3, GABPA (Homo sapiens, UniProt Q06546 1-454)
T3 sequence: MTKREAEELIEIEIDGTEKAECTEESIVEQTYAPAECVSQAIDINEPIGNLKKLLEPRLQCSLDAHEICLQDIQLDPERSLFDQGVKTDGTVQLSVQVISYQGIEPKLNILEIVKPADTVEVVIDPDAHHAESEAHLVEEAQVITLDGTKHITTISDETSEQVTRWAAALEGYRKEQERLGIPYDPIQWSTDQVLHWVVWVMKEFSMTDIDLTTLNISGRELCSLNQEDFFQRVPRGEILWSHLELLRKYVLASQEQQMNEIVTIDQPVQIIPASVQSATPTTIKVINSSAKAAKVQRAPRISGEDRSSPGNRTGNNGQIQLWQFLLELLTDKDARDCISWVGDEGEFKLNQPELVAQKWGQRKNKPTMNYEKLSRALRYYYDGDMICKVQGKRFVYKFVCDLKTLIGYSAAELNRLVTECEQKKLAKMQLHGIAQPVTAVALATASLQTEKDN
Summary of the method: as §1

ERG = target: T4, ERG (Homo sapiens, UniProt P11308 1-479)
T4 sequence: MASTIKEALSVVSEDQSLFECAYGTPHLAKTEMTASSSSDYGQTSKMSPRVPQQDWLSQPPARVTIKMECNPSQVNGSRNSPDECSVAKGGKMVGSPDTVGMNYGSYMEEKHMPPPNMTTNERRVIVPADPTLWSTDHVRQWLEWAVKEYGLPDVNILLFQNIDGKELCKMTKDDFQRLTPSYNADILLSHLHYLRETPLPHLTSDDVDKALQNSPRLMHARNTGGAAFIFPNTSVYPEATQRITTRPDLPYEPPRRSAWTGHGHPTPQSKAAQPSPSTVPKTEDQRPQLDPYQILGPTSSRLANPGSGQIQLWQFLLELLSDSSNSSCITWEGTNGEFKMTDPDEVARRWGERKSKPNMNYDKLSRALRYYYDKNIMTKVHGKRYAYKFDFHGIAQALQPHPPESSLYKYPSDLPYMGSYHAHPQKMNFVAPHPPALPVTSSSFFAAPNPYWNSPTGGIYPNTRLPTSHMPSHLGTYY
Summary of the method: as §1

ELF1 = ELF1 (Homo sapiens, UniProt P32519 1-619)
Summary of the method: as §1

EHF = target: T5, EHF (Homo sapiens, UniProt Q9NZC4 1-300)
T5 sequence: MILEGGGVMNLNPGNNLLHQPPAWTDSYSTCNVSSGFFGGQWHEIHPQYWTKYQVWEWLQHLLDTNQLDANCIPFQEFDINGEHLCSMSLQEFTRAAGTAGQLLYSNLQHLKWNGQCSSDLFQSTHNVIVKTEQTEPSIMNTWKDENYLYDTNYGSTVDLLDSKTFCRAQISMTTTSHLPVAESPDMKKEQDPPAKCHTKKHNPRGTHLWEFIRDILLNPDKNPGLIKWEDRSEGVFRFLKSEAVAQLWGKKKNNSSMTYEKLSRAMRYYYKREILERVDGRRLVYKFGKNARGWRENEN
Summary of the method: as §1

SPI1 = SPI1 (Homo sapiens, UniProt P17947 1-270)
Summary of the method: as §1

SPIB = SPIB (Homo sapiens, UniProt Q01892 1-262)
Summary of the method: as §1

ETV5 = ETV5 (Homo sapiens, UniProt P41161 1-510)
Summary of the method: as §1

ELF4 = ELF4 (Homo sapiens, UniProt Q99607 1-663)
Summary of the method: as §1

ETV2 = target: T6, ETV2 (Homo sapiens, UniProt O00321 1-342)
T6 sequence: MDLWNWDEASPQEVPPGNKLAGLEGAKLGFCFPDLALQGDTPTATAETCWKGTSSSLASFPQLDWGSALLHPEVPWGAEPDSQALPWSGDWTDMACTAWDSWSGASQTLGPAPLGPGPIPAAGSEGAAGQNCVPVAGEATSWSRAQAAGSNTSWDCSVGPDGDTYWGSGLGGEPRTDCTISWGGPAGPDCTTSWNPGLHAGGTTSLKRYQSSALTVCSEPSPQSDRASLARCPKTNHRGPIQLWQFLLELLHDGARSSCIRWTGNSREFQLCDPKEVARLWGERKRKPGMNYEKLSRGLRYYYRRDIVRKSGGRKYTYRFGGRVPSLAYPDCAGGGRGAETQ
Summary of the method: as §1

ELF3 = target: T7, ELF3 (Homo sapiens, UniProt P78545 1-371)
T7 sequence: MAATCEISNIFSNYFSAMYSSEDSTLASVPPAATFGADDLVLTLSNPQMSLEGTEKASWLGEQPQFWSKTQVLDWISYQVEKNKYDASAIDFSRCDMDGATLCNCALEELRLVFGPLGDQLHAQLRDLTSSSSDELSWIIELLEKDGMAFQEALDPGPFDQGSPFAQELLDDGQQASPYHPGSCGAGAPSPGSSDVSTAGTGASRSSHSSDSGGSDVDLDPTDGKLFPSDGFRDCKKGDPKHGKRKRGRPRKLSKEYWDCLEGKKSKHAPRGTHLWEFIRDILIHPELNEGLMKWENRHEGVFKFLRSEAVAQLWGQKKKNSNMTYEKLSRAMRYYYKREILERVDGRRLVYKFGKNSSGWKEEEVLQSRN
Summary of the method: as §1

ETV1 = ETV1 (Homo sapiens, UniProt P50549 1-477)
Summary of the method: as §1

ERF = target: T8, ERF (Homo sapiens, UniProt P50548 1-548)
T8 sequence: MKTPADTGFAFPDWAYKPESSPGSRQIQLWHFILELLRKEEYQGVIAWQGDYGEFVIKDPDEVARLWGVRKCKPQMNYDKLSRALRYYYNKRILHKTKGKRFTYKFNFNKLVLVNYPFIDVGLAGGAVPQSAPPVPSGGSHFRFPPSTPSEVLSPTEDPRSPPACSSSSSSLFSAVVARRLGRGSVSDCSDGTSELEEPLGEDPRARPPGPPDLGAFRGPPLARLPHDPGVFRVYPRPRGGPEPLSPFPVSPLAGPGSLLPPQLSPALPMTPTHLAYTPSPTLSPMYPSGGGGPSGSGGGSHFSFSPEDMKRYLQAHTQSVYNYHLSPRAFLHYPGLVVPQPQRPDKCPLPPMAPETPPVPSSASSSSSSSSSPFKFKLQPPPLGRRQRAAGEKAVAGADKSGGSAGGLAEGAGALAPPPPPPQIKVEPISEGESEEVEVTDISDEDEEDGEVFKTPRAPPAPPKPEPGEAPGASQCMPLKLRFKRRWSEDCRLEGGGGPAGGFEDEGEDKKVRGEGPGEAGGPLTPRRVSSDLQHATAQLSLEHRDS
Summary of the method: as §1

ETV3L = target: T9, ETV3L (Homo sapiens, UniProt Q6ZN32 1-361)
T9 sequence: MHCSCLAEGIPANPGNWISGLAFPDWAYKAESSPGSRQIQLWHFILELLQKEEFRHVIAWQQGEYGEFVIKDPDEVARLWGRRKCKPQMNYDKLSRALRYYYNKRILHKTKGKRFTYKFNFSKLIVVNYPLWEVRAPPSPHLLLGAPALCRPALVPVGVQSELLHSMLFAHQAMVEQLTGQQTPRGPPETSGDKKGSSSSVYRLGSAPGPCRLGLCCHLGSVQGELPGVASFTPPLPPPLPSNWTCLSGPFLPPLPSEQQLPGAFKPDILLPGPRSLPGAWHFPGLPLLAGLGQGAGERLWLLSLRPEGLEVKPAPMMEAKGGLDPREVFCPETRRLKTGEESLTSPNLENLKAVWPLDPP
Summary of the method: as §1

ETV7 = target: T10, ETV7 (Homo sapiens, UniProt Q9Y603 1-341)
T10 sequence: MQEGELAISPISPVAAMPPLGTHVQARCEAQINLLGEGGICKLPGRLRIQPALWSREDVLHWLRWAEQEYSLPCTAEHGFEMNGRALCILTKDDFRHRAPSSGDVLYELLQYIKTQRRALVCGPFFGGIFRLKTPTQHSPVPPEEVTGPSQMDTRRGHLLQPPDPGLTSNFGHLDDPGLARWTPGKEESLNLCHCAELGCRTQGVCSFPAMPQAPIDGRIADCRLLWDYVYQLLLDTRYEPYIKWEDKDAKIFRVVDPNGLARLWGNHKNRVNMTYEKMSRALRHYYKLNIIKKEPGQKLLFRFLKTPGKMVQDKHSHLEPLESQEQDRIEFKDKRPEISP
Summary of the method: as §1

ETV3 = target: T11, ETV3 (Homo sapiens, UniProt P41162-2 1-143)
T11 sequence: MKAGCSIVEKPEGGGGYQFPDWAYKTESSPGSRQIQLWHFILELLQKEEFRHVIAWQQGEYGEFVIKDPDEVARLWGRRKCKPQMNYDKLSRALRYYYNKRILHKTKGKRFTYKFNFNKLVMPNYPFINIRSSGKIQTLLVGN
Summary of the method: as §1

ETV6 = ETV6 (Homo sapiens, UniProt P41212 1-452)
Summary of the method: as §1

Sequence of ETV1 (P50549 whole entry): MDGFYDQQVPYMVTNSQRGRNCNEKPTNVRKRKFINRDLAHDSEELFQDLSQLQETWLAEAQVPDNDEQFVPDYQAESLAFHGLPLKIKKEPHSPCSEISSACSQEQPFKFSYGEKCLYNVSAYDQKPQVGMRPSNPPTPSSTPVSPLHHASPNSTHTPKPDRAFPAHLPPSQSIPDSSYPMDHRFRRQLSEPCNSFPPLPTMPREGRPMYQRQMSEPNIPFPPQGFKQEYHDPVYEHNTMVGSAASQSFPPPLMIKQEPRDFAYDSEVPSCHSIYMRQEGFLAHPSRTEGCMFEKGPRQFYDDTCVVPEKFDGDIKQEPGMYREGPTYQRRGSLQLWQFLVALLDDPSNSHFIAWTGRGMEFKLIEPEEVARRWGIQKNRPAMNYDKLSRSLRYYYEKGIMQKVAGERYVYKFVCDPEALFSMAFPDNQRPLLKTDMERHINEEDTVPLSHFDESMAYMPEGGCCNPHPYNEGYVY
Sequence of SPIB (Q01892 whole entry): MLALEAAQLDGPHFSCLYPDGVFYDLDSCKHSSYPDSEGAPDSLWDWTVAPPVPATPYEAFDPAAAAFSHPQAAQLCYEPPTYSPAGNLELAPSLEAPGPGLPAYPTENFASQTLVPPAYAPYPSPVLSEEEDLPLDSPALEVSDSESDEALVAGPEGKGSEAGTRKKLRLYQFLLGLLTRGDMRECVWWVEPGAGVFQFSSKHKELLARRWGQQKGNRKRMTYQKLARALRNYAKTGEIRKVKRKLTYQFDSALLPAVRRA
Sequence of ELF4 (Q99607 whole entry): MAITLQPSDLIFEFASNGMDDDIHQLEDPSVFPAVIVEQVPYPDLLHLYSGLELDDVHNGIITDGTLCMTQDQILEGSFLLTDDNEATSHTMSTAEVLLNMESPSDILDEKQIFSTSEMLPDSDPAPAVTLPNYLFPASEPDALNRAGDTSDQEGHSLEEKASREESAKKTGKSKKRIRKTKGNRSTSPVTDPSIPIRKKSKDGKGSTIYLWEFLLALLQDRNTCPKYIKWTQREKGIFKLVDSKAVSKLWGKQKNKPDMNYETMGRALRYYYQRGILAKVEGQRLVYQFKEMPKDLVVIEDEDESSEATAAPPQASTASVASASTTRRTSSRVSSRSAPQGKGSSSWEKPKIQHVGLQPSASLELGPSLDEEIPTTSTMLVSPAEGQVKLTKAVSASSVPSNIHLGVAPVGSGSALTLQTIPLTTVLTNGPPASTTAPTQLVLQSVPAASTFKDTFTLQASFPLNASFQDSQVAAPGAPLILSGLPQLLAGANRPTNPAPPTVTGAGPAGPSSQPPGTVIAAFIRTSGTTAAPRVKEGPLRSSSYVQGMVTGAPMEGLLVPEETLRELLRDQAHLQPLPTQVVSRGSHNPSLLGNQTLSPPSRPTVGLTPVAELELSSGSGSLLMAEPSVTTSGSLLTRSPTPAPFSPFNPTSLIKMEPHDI
Sequence of ETV6 (P41212 whole entry): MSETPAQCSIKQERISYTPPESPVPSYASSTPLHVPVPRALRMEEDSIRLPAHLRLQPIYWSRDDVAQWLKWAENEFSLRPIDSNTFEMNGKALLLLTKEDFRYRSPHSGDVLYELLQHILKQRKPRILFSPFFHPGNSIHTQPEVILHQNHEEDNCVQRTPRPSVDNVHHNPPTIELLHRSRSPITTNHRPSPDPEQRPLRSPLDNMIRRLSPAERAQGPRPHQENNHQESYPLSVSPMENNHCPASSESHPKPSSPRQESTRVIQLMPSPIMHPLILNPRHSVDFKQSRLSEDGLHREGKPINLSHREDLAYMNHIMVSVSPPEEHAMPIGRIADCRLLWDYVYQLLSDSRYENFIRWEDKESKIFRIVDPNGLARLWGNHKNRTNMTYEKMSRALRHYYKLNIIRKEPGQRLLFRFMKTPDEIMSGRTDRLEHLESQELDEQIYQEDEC
Sequence of ETV5 (P41161 whole entry): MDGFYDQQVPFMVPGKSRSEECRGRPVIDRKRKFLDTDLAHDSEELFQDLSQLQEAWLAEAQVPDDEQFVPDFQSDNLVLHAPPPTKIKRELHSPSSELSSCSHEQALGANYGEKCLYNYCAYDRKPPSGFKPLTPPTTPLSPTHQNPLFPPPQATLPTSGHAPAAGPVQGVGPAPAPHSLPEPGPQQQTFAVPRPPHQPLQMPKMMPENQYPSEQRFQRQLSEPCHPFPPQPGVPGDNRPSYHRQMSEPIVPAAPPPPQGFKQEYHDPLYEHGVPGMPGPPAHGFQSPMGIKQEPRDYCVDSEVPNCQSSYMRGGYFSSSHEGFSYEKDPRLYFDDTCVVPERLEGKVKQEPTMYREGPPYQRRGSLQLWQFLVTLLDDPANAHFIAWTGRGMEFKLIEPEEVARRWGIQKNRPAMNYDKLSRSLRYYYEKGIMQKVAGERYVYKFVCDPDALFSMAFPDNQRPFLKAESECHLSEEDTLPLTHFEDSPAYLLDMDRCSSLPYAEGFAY
Sequence of ELF1 (P32519 whole entry): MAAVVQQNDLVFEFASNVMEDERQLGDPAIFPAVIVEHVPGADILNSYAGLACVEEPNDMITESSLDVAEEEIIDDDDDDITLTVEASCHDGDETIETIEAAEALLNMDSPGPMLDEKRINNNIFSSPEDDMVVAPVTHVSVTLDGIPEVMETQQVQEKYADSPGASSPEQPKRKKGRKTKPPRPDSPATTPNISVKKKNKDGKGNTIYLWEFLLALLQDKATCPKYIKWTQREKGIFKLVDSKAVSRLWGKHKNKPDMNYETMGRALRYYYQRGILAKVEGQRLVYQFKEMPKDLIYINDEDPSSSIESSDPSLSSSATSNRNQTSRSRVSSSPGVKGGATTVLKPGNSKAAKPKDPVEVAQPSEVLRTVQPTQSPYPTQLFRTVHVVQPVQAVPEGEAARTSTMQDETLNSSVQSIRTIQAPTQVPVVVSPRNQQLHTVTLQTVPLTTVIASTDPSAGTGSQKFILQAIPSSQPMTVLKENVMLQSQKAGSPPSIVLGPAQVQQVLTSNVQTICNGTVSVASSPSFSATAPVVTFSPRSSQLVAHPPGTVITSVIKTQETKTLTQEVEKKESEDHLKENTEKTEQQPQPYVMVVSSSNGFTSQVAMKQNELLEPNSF

CGTAGC
binding signal (FLI1): 1.13 fold enrichment (6-mer frequency, TF over GST control)
binding signal (ELK1): 1.07 fold enrichment (6-mer frequency, TF over GST control)
binding signal (GABPA): 1.08 fold enrichment (6-mer frequency, TF over GST control)
binding signal (ERG): 1.04 fold enrichment (6-mer frequency, TF over GST control)
binding signal (ELF1): 1.1 fold enrichment (6-mer frequency, TF over GST control)
binding signal (EHF): 1.05 fold enrichment (6-mer frequency, TF over GST control)
binding signal (SPI1): 1.04 fold enrichment (6-mer frequency, TF over GST control)
binding signal (SPIB): 1.07 fold enrichment (6-mer frequency, TF over GST control)
binding signal (ETV5): 1.08 fold enrichment (6-mer frequency, TF over GST control)
binding signal (ELF4): 1.07 fold enrichment (6-mer frequency, TF over GST control)
binding signal (ETV2): 1.03 fold enrichment (6-mer frequency, TF over GST control)
binding signal (ELF3): 1.12 fold enrichment (6-mer frequency, TF over GST control)
binding signal (ETV1): 1.15 fold enrichment (6-mer frequency, TF over GST control)
binding signal (ERF): 1.03 fold enrichment (6-mer frequency, TF over GST control)
binding signal (ETV3L): 1.09 fold enrichment (6-mer frequency, TF over GST control)
binding signal (ETV7): 1.09 fold enrichment (6-mer frequency, TF over GST control)
binding signal (ETV3): 1.04 fold enrichment (6-mer frequency, TF over GST control)
binding signal (ETV6): 1.1 fold enrichment (6-mer frequency, TF over GST control)
